Bioassay records as filed in PubChem BioAssay.
Most compounds without a hit are left out; they make up all but 1.6% or so of the library.
KCNQ2 enhance: KCNQ2 (rat) channel potentiation; O88943; B-score at 10 µM; CHO-K1 KCNQ2, FluxOR thallium flux fluorescence; active compounds read high; 310,000 tested, 0.54% active;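 active = fluorescence ratio B-score at least 3 SD of library B-scores, with initial fluorescence B-score within 3 of them, cut at about 5.3 in these data; same plate scores as AID 2156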;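 also: B-score of peak minus minimum over baseline fluorescence ratio after K+ and Tl+ stimulus; positive B-score means potentiation of KCNQ2 with more thallium influx and brighter signal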
KCNQ2 inh: blocks the rat KCNQ2 potassium channel; CHO-K1 KCNQ2, FluxOR thallium flux, 20 min; active compounds read low; 310,000 tested, 1.1% active; B-score at 10 µM; AID 2156; O88943;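 active = fluorescence ratio B-score at most minus 3 library SDs, with starting brightness B-score within 2 library SDs, cut at about -5.5 in these data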
Kir21 confirm: confirmation of mouse Kir2.1 potassium channel inhibitors; shares compounds with KCNQ2 enhance; Kir2.1-expressing cells, FluxOR thallium flux fluorescence; active compounds read low; Tl flux remaining, % of negative control (active compounds read low), % at 10 µM; 2,300 tested, 41% active;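 active = Primary-screen hit whose thallium flux fell at least 3 control SD below untreated wells in both duplicates, with normal baseline fluorescence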;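 also: 0% = blank wells without stimulus and 100% = stimulated no-compound controls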
HEK293 ctr: parental HEK293 activity in Kir2.1 inhibitor counter-screen | shares compounds with KCNQ2 enhance | parental HEK293 cells, FluxOR thallium flux fluorescence; 0% = unstimulated blank wells | FluxOR signal as % of negative control (100 = no effect), % at 10 µM | 2,300 tested, 19% active | AID 2105;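 active = dye signal at least 3 control SD above or below untreated wells in both duplicates, raw fluorescence within 3, either direction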;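 also: percent is based on the flux ratio of peak minus minimum fluorescence over baseline F0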
CHO-K1 Tl ctr: parental CHO-K1 activity in KCNQ2 potentiator counter-screen; activity increase over 3SD of controls, % at 10 µM; AID 2282; parental CHO-K1 cells, FluxOR thallium flux fluorescence; zero = vehicle mean+3SD, 100% = vehicle-minus-blank window; shares compounds with KCNQ2 enhance; 1,200 tested, 43% active;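 active = signal rise of at least 3 SD above the untreated control mean, in both duplicate wells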;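 also: counter screen of KCNQ2 potentiator hits so any rise reflects channel-independent effects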
KCNQ1 pot spec: tests whether KCNQ2 potentiators also act on human KCNQ1; shares compounds with KCNQ2 enhance; CHO KCNQ1 stable, FluxOR thallium flux fluorescence; beyond 3SD, as % of vehicle-control signal; 1,200 tested, 28% active; activation over 3SD threshold, % at 10 µM;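 active = fluorescence ratio rise of at least 3 SD of vehicle wells above their mean, in both replicate wells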;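 also: 0% = vehicle mean plus 3 SD and 100% = vehicle minus unstimulated blank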
Target sequence (P51787 whole entry, looked up): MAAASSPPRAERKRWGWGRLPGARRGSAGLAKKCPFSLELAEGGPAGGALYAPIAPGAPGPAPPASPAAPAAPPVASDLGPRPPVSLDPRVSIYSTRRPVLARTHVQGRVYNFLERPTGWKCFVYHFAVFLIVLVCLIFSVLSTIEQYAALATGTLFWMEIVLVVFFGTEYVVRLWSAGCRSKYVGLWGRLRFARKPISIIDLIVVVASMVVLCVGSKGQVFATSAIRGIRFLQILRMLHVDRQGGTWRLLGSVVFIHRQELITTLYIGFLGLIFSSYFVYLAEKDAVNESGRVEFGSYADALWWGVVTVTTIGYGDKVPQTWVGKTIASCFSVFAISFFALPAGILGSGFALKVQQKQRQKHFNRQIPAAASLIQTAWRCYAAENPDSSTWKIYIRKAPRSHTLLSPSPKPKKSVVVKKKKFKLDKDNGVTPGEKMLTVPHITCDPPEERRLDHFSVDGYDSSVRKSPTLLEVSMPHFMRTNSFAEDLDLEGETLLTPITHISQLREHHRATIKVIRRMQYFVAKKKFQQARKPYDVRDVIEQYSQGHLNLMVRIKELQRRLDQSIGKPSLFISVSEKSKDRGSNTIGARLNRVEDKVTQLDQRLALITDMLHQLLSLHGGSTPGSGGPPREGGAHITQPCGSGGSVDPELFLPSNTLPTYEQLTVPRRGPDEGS
KCNQ2 pot conf: confirmation of rat KCNQ2 potassium channel potentiators | potentiation, less the hit threshold, % at 10 µM | shares compounds with KCNQ2 enhance | 1,200 tested, 68% active | CHO-KCNQ2 cells, FluxOR thallium flux fluorescence | AID 2287;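 active = fluorescence ratio rising 3 SD or more over the vehicle control mean in both replicates, plus primary screen hit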;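 also: peak minus minimum thallium fluorescence divided by baseline after K/Tl stimulus; 0% = vehicle mean plus 3 SD and 100% = vehicle minus unstimulated blank difference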
Kir2-1 sel: mouse Kir2.1 off-target activity of KCNQ2 potentiators. shares compounds with KCNQ2 enhance. HEK293 Kir2.1, FluxOR thallium flux fluorescence. activity over 3SD threshold, % at 10 µM. 1,200 tested, 2% active. AID 2345;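 active = fluorescence ratio rise of at least 3 SD above the vehicle-control mean, seen in both replicates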;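 also: 0% = vehicle mean plus 3 SD and 100% = vehicle minus no-stimulus blank window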
KCNQ2 W236L pot: potentiates the retigabine-insensitive rat KCNQ2 W236L mutant channel. 940 tested, 10% active. current increase over 3SD of negative controls (%), active compounds read high, % at 25 µM. CHO KCNQ2-W236L, automated patch clamp current. shares compounds with KCNQ2 enhance. AID 2558;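 active = current increase at least 3 SD of the untreated controls above them in both duplicate recordings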
An asterisk follows results filed as active; i = inactive; . = no result shown.

SMILES	KCNQ2 enhance	KCNQ2 inh	Kir21 confirm	HEK293 ctr	CHO-K1 Tl ctr	KCNQ1 pot spec	KCNQ2 pot conf	Kir2-1 sel	others
CCNc1oc(-c2cccc3ccccc23)nc1C#N	.	i	.	.	.	.	.	.
CC1=CCC[C@@H]2[C@@](C)(CC/C(C)=C/C(=O)O)[C@H](C)CC[C@@]12C	15*	i	i	136%*	68*	35*	7.9*	-12	KCNQ2 W236L pot=i
COc1ccc(CCNc2ncnc3sc(C)cc23)cc1OC	.	i	65%*	i	.	.	.	.
Cc1ccccc1NC(=O)C(=O)NNC(=O)COc1ccc2ccccc2c1	7*	i	i	248%*	-4	-15	20*	-21	KCNQ2 W236L pot=i
O=c1nc(SCc2c(F)cccc2Cl)nc(-c2ccc(Cl)cc2)[nH]1	2.9	i	.	.	.	.	.	.
Oc1ccccc1CNc1ccc(Br)cn1	.	i	.	.	.	.	.	.
C=C(C)CCC(C)N1CCC(n2nccc2NC(=O)CCOc2ccccc2)CC1 (centres undefined)	.	i	.	.	.	.	.	.
COc1ccc(C(=O)OC/C(O)=C(\C#N)c2nc3ccccc3[nH]2)cc1S(=O)(=O)N1CCOCC1	0.37	i	.	.	.	.	.	.
CC(Sc1nnc(-c2cccnc2)n1-c1ccccc1F)C(=O)N1CCCc2ccccc21 (centres undefined)	.	i	.	.	.	.	.	.
CC(=O)Oc1ccc2c3c(c(=O)oc2c1)CCCC3	0.71	i	.	.	.	.	.	.
CCCC(=O)NCc1nc2ccccc2n1CC(=O)c1ccccc1	.	i	.	.	.	.	.	.
CC(C)c1ccc(NC(=O)C(c2ccccc2)N(C)C(=O)c2cnccn2)cc1 (centres undefined)	0.26	i	.	.	.	.	.	.
C=CCN(CC=C)C(=S)NC(=O)c1ccc(-c2ccccc2)cc1	7.3*	i	i	420%*	-3	22*	89*	-4	KCNQ2 W236L pot=i
Oc1ccc(CN2CCc3ccccc3C2)c2cccnc12	13*	i	32%*	i	44*	-19	1.3*	-100	KCNQ2 W236L pot=i
CCN1CCN(CCC(=O)Nc2ccc(F)c(F)c2)CC1	0.06	i	.	.	.	.	.	.
Cc1ccc(OCC(=O)N2N=C(C(F)(F)F)CC2(O)C(C)(C)C)cc1C (centres undefined)	.	i	.	.	.	.	.	.
O=C(CSc1ncccn1)NCC1CCCO1 (centres undefined)	1.4	i	.	.	.	.	.	.
Cc1ccccc1CSCc1nc2ccccc2[nH]1	.	i	.	.	.	.	.	.
CCCCn1c(-c2csc(C(C)C)c2)n[nH]c1=S	8.1*	i	.	.	-2	22*	3.4*	-55	KCNQ2 W236L pot=40%*
CC(C)(C)c1csc(SCC(=O)Nc2ccc(Cl)cn2)n1	7*	i	i	i	13*	10*	5.0*	-46	KCNQ2 W236L pot=i
N=c1c2c(-c3ccccc3)c(-c3ccccc3)n(Cc3ccco3)c2ncn1CCCn1ccnc1	.	i	32%*	64%*	.	.	.	.
Cc1ccc(-c2cc(C(=O)NCCCn3ccnc3)c3ccccc3n2)s1	.	i	.	.	.	.	.	.
Cc1cc(C)cc(NC(=O)N2CCN(S(C)(=O)=O)CC2)c1	.	i	.	.	.	.	.	.
CC[n+]1c(/C=C/c2ccc(OC)c(OC)c2)ccc2ccccc21	.	i	.	.	.	.	.	.
CCC(C)N(C(=O)Cn1cnc2c1c(=O)n(C)c(=O)n2C)C1CCS(=O)(=O)C1 (centres undefined)	1.9	i	.	.	.	.	.	.
SMILES	KCNQ2 enhance	KCNQ2 inh	Kir21 confirm	HEK293 ctr	CHO-K1 Tl ctr	KCNQ1 pot spec	KCNQ2 pot conf	Kir2-1 sel	others
Cc1sc2ncnc(N3CCC(C(=O)Nc4ccc(Br)cc4Br)CC3)c2c1C	0.01	i	.	.	.	.	.	.
COc1ccccc1C(=O)N/C(=C\c1cn(C)c2ccccc12)C(=O)N1CCOCC1	.	i	.	.	.	.	.	.
CNC[C@@H](CC1CCCCC1)NC[C@H](CC(C)C)NCCc1cccc(C(F)(F)F)c1	.	i	28%*	i	.	.	.	.
CCOC(=O)c1sc2ncnc(Nc3cccc(C(=O)O)c3)c2c1C	0.01	i	.	.	.	.	.	.
Cc1ccc(Oc2c(CO)c(-c3ccccc3)nn2C)cc1	.	i	.	.	.	.	.	.
CS(=O)(=O)N(CC(=O)Nc1ccccc1Sc1ccccc1)c1cccc(Br)c1	18*	i	i	i	-8	-6	1.7*	-40	KCNQ2 W236L pot=i
Cc1nnc(NC(=O)c2nc(S(=O)(=O)Cc3ccccc3)ncc2Cl)s1	14*	i	i	i	3.1*	46*	58*	-29	KCNQ2 W236L pot=23%*
CCOc1ccc(-c2nc(CSCC(=O)NC3CC3)c(C)o2)cc1	0.64	i	.	.	.	.	.	.
Cc1ccccc1NC(=O)NC1(C(=O)N2CCC(C(N)=O)CC2)CCCCC1	1	i	.	.	.	.	.	.
CC(C)CCNC(=O)C1CCN(S(=O)(=O)c2ccc3c(c2)CC(C)N3C(=O)C2CCC2)CC1 (centres undefined)	0.37	i	.	.	.	.	.	.
Cc1nnc(N2C(=O)C(=O)/C(=C(/O)c3ccc4c(c3)OCCO4)C2c2ccc([N+](=O)[O-])cc2)s1 (centres undefined)	.	i	.	.	.	.	.	.
O=C(CSc1nnnn1C1CCCC1)N1CCCc2ccccc21	.	i	.	.	.	.	.	.
CCOc1ccccc1C(=O)OCC(=O)NCC1CCCCC1	5.2	i	.	.	.	.	.	.
COc1ccc(CNCc2ccncc2)c(OC)c1	1.5	i	.	.	.	.	.	.
COc1cc(/C=N/NC(=O)c2cc(-c3cccc(OC(C)C)c3)nc3ccccc23)ccc1O	1.2	i	.	.	.	.	.	.
CCC(=O)N1CCc2cc(S(=O)(=O)CCC(=O)Nc3ccc(OC)c(OC)c3)ccc21	0.05	i	.	.	.	.	.	.
Cc1ccc(Cl)c(OCC(=O)NCC(c2cccs2)N2CCOCC2)c1 (centres undefined)	.	i	64%*	i	.	.	.	.
COc1cc(CNC(C)c2ccccc2)cc(Cl)c1OCC(=O)Nc1ccccc1 (centres undefined)	.	i	60%*	i	.	.	.	.
Fc1ccc(C2CCNCC2COc2ccc3c(c2)OCO3)cc1 (centres undefined)	-6.2	-6.2*	48%*	i	.	.	.	.
CCOC(=O)c1c(NC(=O)CCNCc2ccco2)sc2c1CCC2	.	i	28%*	i	.	.	.	.
O=C(COc1c(Br)cc(Br)cc1Br)N/N=C/c1ccco1	6.3*	i	i	i	-3	-8	-4	-20
